ADAM17 inh – ADAM17 inhibition, QFRET primary screen. P78536. recombinant ADAM17, EDANS/DABCYL FRET peptide cleavage. inhibition, % at 6.95 µM. 0.83% of 370,000 active;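 active means inhibition above the mean of compounds lying between control limits plus 3 SD, set per campaign, cut at about 8.5% in these data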;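 further: 0% = DMSO-only wells as the low control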
proKLK7 act – proKLK7 (human) activation, primary screen | P49862 | activation, % at 7 µM | 0.9% of 370,000 active | purified proKLK7, EDANS-DABCYL substrate fluorescence; 100% is mature enzyme control, 0% vehicle;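 active means activation above the mean of all tested compounds plus 3 SD, computed per campaign excluding outliers beyond control limits, cut at about 13% in these data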
Target sequence (P49862 whole entry, looked up): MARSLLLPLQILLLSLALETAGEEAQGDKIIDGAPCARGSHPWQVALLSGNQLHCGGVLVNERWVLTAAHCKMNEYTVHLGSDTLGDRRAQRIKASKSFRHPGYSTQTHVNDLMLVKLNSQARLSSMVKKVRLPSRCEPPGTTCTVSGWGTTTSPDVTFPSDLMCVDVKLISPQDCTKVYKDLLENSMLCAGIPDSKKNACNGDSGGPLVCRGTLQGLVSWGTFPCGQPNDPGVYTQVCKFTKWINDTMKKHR
PLC-beta3 inh – PLC-beta3 (human) inhibition, primary screen; 0.18% of 370,000 active; Purified PLC-beta3, fluorogenic substrate, fluorescence; inhibition, % at 12.2 µM; Q01970; in the data active means inhibition above about 11%;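 further: 0% = median of compound wells on plate and 100% = full blocker control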
PLC-gamma1 inh – PLC-gamma1 (human) inhibition, primary screen | inhibition, % at 12.2 µM | P19174 | 0.84% of 370,000 active | purified PLC-gamma1, fluorogenic substrate, fluorescence; in the data active means inhibition above about 9.5%
ADAM10 inh – inhibits human ADAM10 | O14672 | recombinant ADAM10, EDANS/DABCYL FRET peptide cleavage, 3 h | inhibition, % at 7 µM | 0.62% of 370,000 active;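 active means inhibition above a per-campaign cutoff equal to the mean of compounds falling between control-based bounds plus 3 SD, cut at about 20% in these data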;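 further: 0% = DMSO wells while the 100% control is not disclosed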
* marks the source's active call; other numbers are inactive results; i = inactive. In the library only some 2.9% were active in any assay of this set; here they are far more common.

SMILES	ADAM17 inh	proKLK7 act	PLC-beta3 inh	PLC-gamma1 inh	ADAM10 inh
Cc1ccc(C(=O)OCCc2c(C)[nH]n(-c3ccccc3)c2=O)cc1	-2.0	0.1	-1.1	-2.5	-2.3
Cc1cccc(NC(=O)C2CCCN2C(=O)Oc2ccccc2)c1 (stereo not given)	-3.1	0.7	-3.2	8.7	-3.9
O=C(CC(c1ccccc1)c1cc(Br)ccc1O)NCc1ccco1 (stereo not given)	-0.2	-0.2	2.1	-2.5	-2.1
COCCNC(=O)C(c1ccc(F)cc1)N(CCOC)C(=O)CCC(=O)Nc1nccs1 (stereo not given)	-1.1	-0.5	-3.7	2.7	-10.4
O=C(NCCOC(=O)c1ccccc1C(=O)OCCNC(=O)c1cccnc1)c1cccnc1	3.6	0.6	12.1*	7.6	5.7
CC(=O)Nc1c2c(nn1-c1ccccc1C)CSC2	0.8	-0.2	-6.7	-2.5	-10.9
CCC1CCC/C1=N\NC(=O)c1ccccc1C (stereo not given)	8.1	0.6	7.1	10.2*	5.7
O=c1nc(NCc2ccco2)sc2ncccc12	-0.6	-0.3	-0.3	1.1	-3.4
CSC1=C(C#N)C(c2ccc(Cl)cc2)C2=C(CC(C)(C)CC2=O)N1 (stereo not given)	-7.0	1.5	-57.7	-42.8	-30.9
CCOC(=O)CSC1=C(C#N)C(=O)NC(c2ccc(OC)cc2)S1 (stereo not given)	4.3	0.3	17.2*	13.6*	7.7
Cc1ccc2c(c1)N(C(=O)CSc1nncn1C)C(C)(C)c1ssc(=S)c1-2	8.8*	0.9	3.1	8.0	15.0
CCCN(CCC)C(=S)NC(=O)c1ccc(Cl)cc1Cl	2.9	0.1	7.8	12.9*	13.2
CC(NC(=O)COC(=O)C12CC3CC(CC(O)(C3)C1)C2)c1ccccc1 (stereo not given)	6.2	0.0	12.7*	12.6*	1.0
O=S(=O)(c1ccccc1)N(Cc1nc(-c2ccccc2)no1)C1CCCCC1	7.2	0.9	-12.7	15.2*	16.6
Cc1cccc2cc(CN(CC3CCCO3)C(=O)NC3CCCCC3)c(=O)[nH]c12 (stereo not given)	0.2	-0.4	2.4	9.7*	1.0
N#CC1=C(N)Oc2n[nH]c(-c3cccnc3)c2C1c1ccc([N+](=O)[O-])o1 (stereo not given)	-4.5	0.3	-14.1	-6.3	-6.2
O=C(Cc1cccs1)Nc1cccc(C(=O)Nc2ccco2)c1	5.1	0.2	12.9*	7.2	9.0
O=C(O)CCc1nc(-c2ccccc2)no1	0.7	0.1	6.3	2.6	8.4
O=C(Nc1cc(Cl)cc(Cl)c1)c1coc(=O)c(Br)c1	-195.7	-4.7	-157.4	-154.9	i
C/C(CC(=O)Nc1ccc(N(C)C)cc1)=N\NC(=O)c1ccc([N+](=O)[O-])cc1	-1.0	-0.1	-6.7	0.2	3.1
Cc1ccc(C(=O)Nc2c(C)cc(-c3ccc(Cl)cc3)oc2=O)cc1	8.4	0.0	-0.3	-5.9	11.2
C=CS(=O)(=O)N(Cc1ccccc1)[C@H](CO)CC(C)C	2.4	-0.2	1.4	1.4	6.5
CCCC(=O)NC(c1cccc([N+](=O)[O-])c1)c1ccc2cccnc2c1O (stereo not given)	6.8	-0.1	1.5	-4.0	26.0*
CCCN1CNC(=S)N(c2ccccc2OCC)C1	-0.5	-0.4	1.9	4.5	11.0
COc1cc(C2C(C#N)=C(N)OC3=C2C(=O)CCC3)c([N+](=O)[O-])cc1OC (stereo not given)	-34.8	25.1*	i	i	-149.6
SMILES	ADAM17 inh	proKLK7 act	PLC-beta3 inh	PLC-gamma1 inh	ADAM10 inh
Cc1cccc(C)c1NC(=O)C1(C)CSCC(=O)N1CCOc1ccccc1 (stereo not given)	7.0	-0.2	11.1*	12.3*	2.2
CCN(CC)S(=O)(=O)c1ccc(NC(=O)Nc2cccc(C(F)(F)F)c2)cc1	13.6*	0.2	1.3	0.7	39.1*
c1ccc(C[C@H]2CN=C(Nc3ccccc3)N2CCC2CCCC2)cc1	4.9	-0.8	7.5	10.2*	1.0
CCCCNC(=O)C[C@H]1C[C@@]2(C(=O)OC)C(=C[C@H](C(C)(C)C)O[C@@H]2C)N(Cc2ccccc2)C1=O	0.8	-0.1	3.9	-1.2	-3.3
CSC[C@H]1CN(c2ccc(Br)cc2)C(=O)[C@@H]1CC(=O)Nc1ccccc1	3.8	0.7	4.7	3.0	6.5
CCOC(=O)c1ccc(NS(=O)(=O)c2ccc3[nH]c(=O)[nH]c3c2)cc1	1.3	-0.3	3.4	10.1*	-1.8
CCCN1C(=O)C(Cc2nc3ccccc3c(=O)n2-c2ccccc2)c2ccccc21 (stereo not given)	0.2	-0.1	0.1	2.4	-4.5
COCC1CCN(C(=O)CCc2nnc(C3(c4ccc(Cl)cc4)CCC3)o2)CC1	3.0	0.2	2.0	11.6*	13.1
Cc1ccc(-n2ncc(C(=O)Nc3cc(Cl)cc(Cl)c3)c2C2CCNCC2)cc1C	0.8	0.3	2.1	9.8*	-2.6
COc1ccc(OC)c(-c2nnc3n2N=C(c2ccc(OC)c(OC)c2)CS3)c1	3.5	-0.8	4.8	3.1	7.9
Cc1onc(-c2ccccc2)c1C(=O)Nc1ccccc1N1CCOCC1	4.6	-0.2	2.4	12.7*	16.1
Cc1ccc(NC(=O)c2cc(S(=O)(=O)NCCC3=CCCCC3)ccc2F)cc1F	10.3*	-0.1	-1.5	1.8	24.7*
O=C(c1ccc([N+](=O)[O-])cc1)N1CCN(Cc2ccccc2)CC1	0.8	-0.3	3.7	-0.5	2.2
O=C(Nc1ccc(F)c(F)c1)c1cc(S(=O)(=O)N2CCN(c3ccccn3)CC2)ccc1F	9.6*	0.0	7.7	9.3	10.2
O=C1CCCc2oc3c(cc(NS(=O)(=O)c4ccc5c6c(cccc46)C(=O)N5)c4ccccc43)c21	-15.5	26.3*	-161.4	-109.8	-56.7
Cc1oc2c(CN(C)C)c(O)ccc2c(=O)c1-c1cscn1	-251.8	20.0*	i	-450.9	i
CCC(=O)NC(c1cccs1)c1cc([N+](=O)[O-])c2cccnc2c1OC (stereo not given)	1.3	0.2	-3.3	17.9*	0.5
COC(=O)Cn1c(CCC(=O)O)ccc1-c1ccccc1	-225.0	3.8	-107.8	-91.4	i
O=C(Nc1cccc(Cl)c1)Nc1cc(S(=O)(=O)N2CCCCC2)ccc1Cl	9.9*	0.0	1.6	2.0	21.6*
O=C(NCc1ccccc1)c1ccc(NC(=O)c2ccccc2F)cc1	-4.5	0.7	-8.5	2.4	-17.2
CCN(CC)C(=O)C1CCCN(C(=O)Nc2ccc3nsnc3c2)C1 (stereo not given)	-112.8	19.1*	i	i	-431.4
